According to PubChem BioAssay AID602449 (Sanford-Burnham Center for Chemical Genomics, 2012):
Screen size: about 360,000 compounds; about 5,000 (1.4%) were called active. The sample holds actives, similar compounds and a random draw of the others, so the mix is not that of the screen. Values without a mark were called inactive.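 The calls were made as follows: active = inhibition of 50% or more, scaled per plate between neutral and stimulator controls; inactive = the rest.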

Test: blockers of Ca2+-induced mitochondrial swelling – biochemical, isolated mouse mitochondria, absorbance, primary screen (AID 602449);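 also: 0% = DMSO wells given calcium and 100% = 1 mM EGTA wells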
Settings: 30 min, at 10 µM, stronger effect = higher value

SMILES	inhibition
COc1ccc(CNc2nccs2)cc1	0.7%
COC(=O)C1=CN(c2c(C)cc(C)cc2C)C(N)=C(C#N)C1c1cccc(F)c1 (stereo unspecified)	1.1%
CN1CCN(c2ccc([N+](=O)[O-])c(Sc3nc4ccccc4[nH]3)c2)CC1	-0.9%
CC(=O)N1CCC(N(C(=O)Nc2ccc(Cl)cc2)C(C)C)CC1	2.8%
COc1ccc(C(=O)CSc2n[nH]c(N)n2)cc1	-1%
COc1ccc(CCOC(=O)CNC(=O)c2ccc(Cl)cc2Cl)cc1	1.4%
O=C(COc1ccccc1F)NNC(=O)c1cc(Br)ccc1Cl	-1.8%
CNS(=O)(=O)c1ccc(C(=O)NCC(=O)NCCc2ccc3c(c2)OCCO3)cc1	-1.7%
Cn1c(SCC(=O)N/N=C/c2ccc(O)c(O)c2)nc2ccccc21	2.9%
CC(C)(C)c1nnc(NC(=O)C2c3ccccc3Oc3ccccc32)s1	6.5%
O=C(Nc1cccc(-c2cccc(Cl)c2)c1)C1CCN(C2CCC2)CC1	65.4% (active)
CCCCn1c(N)c(N(CCC(C)C)C(=O)c2ccc([N+](=O)[O-])o2)c(=O)[nH]c1=O	-0.3%
OC(c1ccccc1)(c1ccccc1)C1CCN(CCCOc2ccccc2)CC1	4.5%
CCCOC(=O)CC1C(=O)NCCN1Cc1ccc(F)cc1 (stereo unspecified)	0.6%
Cn1c(=O)c(=O)n(C)c2cc(S(=O)(=O)NCCN3CCN(c4ccccc4F)CC3)ccc21	1.9%
COC(=O)c1ccc2c(c1)S(=O)(=O)NC(=NCCCN1CCOCC1)S2	0.8%
Cc1cc(F)ccc1NC(=S)NCCc1ccccc1	0%
ONC(=Nc1ccc(Cl)cc1)c1ccccc1Cl	1%
COC(=O)[C@]1(S(=O)(=O)c2ccccc2)C[C@@H]2ON=C(c3ccc(OC)cc3)[C@@H]2C1	1%
N/C(=N\OC(=O)CCCC(=O)O)c1ncc(C(F)(F)F)cc1Cl	-0.2%
CSc1ncccc1C(=O)Nc1nc2ccc(F)cc2s1	5.6%
O=C(Cc1ccccc1)Nc1c(C(=O)N2CCCCCC2)cnn1-c1ccccc1	-1.2%
O=C(Nc1nsc(-c2ccccc2)n1)c1ccncc1	0.9%
Cn1nccc1C(=O)NC1CCCc2c1cnn2-c1ccc(F)cc1F (stereo unspecified)	89.9% (active)

SMILES	inhibition
CN(C)S(=O)(=O)c1cccc(NC(=O)Cc2ccsc2)c1	0.2%
CC(=N\NC(=O)c1cc(Br)ccc1O)/C(=N/O)C(=O)Nc1ccccc1	76.8% (active)
Cc1nc(NCCN)c(C#N)c2c1COC(C)(C)C2	-1%
CCCCN1C(=O)C(CC(=O)NCc2cccs2)CC(C(=O)N2CCCCCC2)=C1C (stereo unspecified)	-0.8%
CCCCCN(C(=O)NC(=O)Nc1ccccc1C)S(C)(=O)=O	7.5%
C=CCNC(=O)CCCOc1cccc(C)c1	1.5%
C=C(C)Cn1c(N2CCN(CC)CC2)nc2c1c(=O)[nH]c(=O)n2C	-0.4%
Cc1ccccc1N1CC(C(=O)Nc2ccc(S(=O)(=O)N3CCCC3)cc2)CC1=O (stereo unspecified)	-2.9%
Cc1cc(C)c(SCCc2ccncc2)c(C)c1	90.9% (active)
O=C(/C(=C/c1cccc(Cl)c1)c1nc2ccccc2[nH]1)c1ccccc1	84.4% (active)
CC(C)C[C@H](NC(=O)C1CC(=O)N(c2ccc3c(c2)OCCO3)C1)C(=O)NC1CCCC1 (stereo partly specified)	-0.1%
COc1cc(NC(=O)Nc2ccc(C)cc2)cc([N+](=O)[O-])c1	104% (active)
CC1(C)C2CCC1(CS(=O)(=O)NCCc1c[nH]c3ccccc13)C(=O)C2 (stereo unspecified)	0.4%
O=[N+]([O-])c1ccc(Sc2n[nH]c(-c3ccco3)n2)nc1	-1.5%
O=C(CCN1C(=O)c2ccccc2C1=O)NNC(=O)c1ccc(Cl)cc1Cl	-0.8%
CCC(c1nc2ccccc2[nH]1)n1c(=O)c(-c2cccs2)nc2ccccc21 (stereo unspecified)	2.6%
Cc1ccc(-c2nc(-c3cccnc3)sc2CC(=O)Nc2ccc(C)c(Cl)c2)cc1	93.3% (active)
COc1cc(Br)c(-c2sc(Nc3ccccc3)n[n+]2-c2ccccc2)cc1OC	1.6%
COc1ccc(CCNC(=O)COC(=O)Cc2cc(OC)c(OC)c(OC)c2)cc1	0%
COCCCNC(=O)C1CCN(c2ccc(N3CCOCC3)nn2)CC1	0.3%
Cc1c(C(=O)N2CCN(c3ccc(F)cc3)CC2)oc2c1C(=O)CCC2	-1%
C/C(=N\NC(=S)NCc1ccccc1)c1ccc(Cl)cc1	3.5%
Cc1ccc(-n2c(C)cc(C(=O)CSc3nnc4ccccn34)c2C)cc1	5%
COc1ccc(NC(=S)Nc2ccc(S(N)(=O)=O)cc2)c(C)c1	-2.1%

SMILES	inhibition
COc1ccc(-n2c(C)cc(C(=O)CSc3nnc(-c4cccs4)o3)c2C)cc1	91% (active)
COc1ccc(-n2c(C)cc(C(=O)COC(=O)c3cc(OC)c(OC)cc3NC(=O)c3cccs3)c2C)cc1	3.8%
COC(=O)/C(C#N)=C/c1occc1C	1.6%
CC1CCC(N2CC(=O)N(Cc3ccc4c(c3)OCO4)C(c3ccc(F)cc3)C2=O)CC1 (stereo unspecified)	-0.9%
Cc1ccc2c(c1)C1CN(C)CCC1N2S(=O)(=O)c1cccc(F)c1 (stereo unspecified)	0.2%
O=C(Nc1cc(S(=O)(=O)N2CCCCC2)ccc1Cl)C1COc2ccccc2O1 (stereo unspecified)	-0.4%
COc1ccc(NC(=O)CCCN2C(=O)C(c3ccccc3)Oc3cccnc32)cc1 (stereo unspecified)	1.6%
Cc1ccc(NC(=O)CN(C)CC(=O)Nc2cccc(F)c2)cc1[N+](=O)[O-]	97.2% (active)
CCOC(=O)c1nnn2c3ccccc3c(=O)n(C)c12	1.2%
CS(=O)(=O)c1sc(C(=O)NC(=S)Nc2ccc(OC(F)(F)F)cc2)c2c1C=CCC2	53.1% (active)
O=S(=O)([N-]c1nc2ccccc2nc1-[n+]1ccc(Cc2ccccc2)cc1)c1ccc(Br)s1	5%
COc1cccc(CNc2nc(NCc3ccccc3OC)nc3ccsc23)c1	94.6% (active)
CCCCCc1c(Cc2ccccc2)ncn1CCc1ccccc1OC	85.6% (active)
CCOc1ccc(NC(=O)c2ccc(NC(=O)COC(=O)c3ccc(NC(=O)CC#N)cc3)cc2)cc1	0.5%
O=C(Nc1ccc(Cl)cc1)c1csc([C@H]2C[C@H](O)[C@@H](CO)O2)n1	-0.6%
Cc1ccc(F)cc1NC(=O)CSCc1c(C)noc1C	-0.3%
CCOC(=O)c1ccc[n+](CC(=O)Nc2ccccc2OC(F)F)c1	-3.5%
O=C(CN(c1cccc(Cl)c1)S(=O)(=O)c1ccccc1)NN=C1CCCC1	0.3%
CC(C)c1ccccc1OCC(O)CN(CC(O)COc1cccc2ccccc12)C(C)C (stereo unspecified)	61.5% (active)
OCCC1CN(Cc2ccc3nsnc3c2)CCN1C1CCCC1 (stereo unspecified)	2.1%
O=C(NNC(=S)NC(=O)c1cn(-c2ccccc2)nc1-c1ccccc1)c1ccncc1	2.2%
Cc1nc2ccccc2cc1OCc1ccc(F)cc1	97.1% (active)
O=C(/C=C/c1ccc(F)cc1)Nc1cccc(S(=O)(=O)Nc2cccc(C(F)(F)F)c2)c1	92.8% (active)
Cn1c(=O)c2c(nc(CN3CCOCC3)n2Cc2ccccc2)n(C)c1=O	0.1%

SMILES	inhibition
COc1cc(OC)c(C(=O)NNC(=O)c2ccccc2-n2cccc2)cc1OC	-0.2%
CN(C)C(=O)c1cc(Br)ccc1Cl	1.1%
Cc1ccn(CC(=O)NC2CCCN(Cc3ccccc3F)C2)n1 (stereo unspecified)	0.4%
COc1cccc(NC(=O)CN(C)C(=O)CSCc2nc3scc(-c4cccs4)c3c(=O)[nH]2)c1	-0.9%
CCOC(=O)c1c(NC(=O)CNC2CCCc3ccccc32)sc(C(N)=O)c1C (stereo unspecified)	0.8%
O=C(Nc1cc(S(=O)(=O)N2CCOCC2)ccc1Cl)c1cc(=O)c2ccccc2o1	-1.5%
Cc1ccc(OS(=O)Nc2cccc3nccnc23)cc1 (stereo unspecified)	-0.1%
CN(C)CCn1c2c(c(SCC(=O)NCc3ccccc3)nc1=O)CCC2	-1%
O=C(Nc1nnc(CCN2CCCCC2)s1)c1cccc(Cl)c1	-0.1%
CCN1CCC2(CC1)N=C(c1ccc(F)cc1)C(=S)N2C(=O)c1ccc(C)cc1	-2.8%
Cc1cccc(NC(=S)Nc2ccc(Br)cc2)c1	96.8% (active)
COc1ccc(NC(C)=O)cc1NC(=O)CN1CCN(C2c3ccccc3-c3ccccc32)CC1	-1.5%
Cc1cccc(NS(=O)(=O)c2ccc([N+](=O)[O-])cc2)n1	0.2%
O=C(CC(O)(C(F)(F)F)C(F)(F)F)Nc1ccc(Cl)c(Cl)c1	84.6% (active)
O=C(c1cccc(N2CCCC2=O)c1)N1CCOCC1	-0.5%
COc1ccc(Cc2nnc(SCC(=O)Nc3ccc(C)c(C)c3)o2)cc1OC	0%
COc1ccc(C2c3[nH]c4ccccc4c3CCN2CCCn2cccn2)cc1C (stereo unspecified)	-1.1%
CC1CCCCC12NC(=O)N(CC(=O)OCc1c(F)cccc1Cl)C2=O (stereo unspecified)	1.5%
O=C(Nc1cccc(C(F)(F)F)c1)c1ccc(N2CCNCC2)c([N+](=O)[O-])c1	69.8% (active)
CC1CCN(C2=NC(=O)/C(=C/c3cn[nH]c3-c3ccccc3)S2)CC1	0.6%
O=S1(=O)CC(N2CCC(Cc3ccccc3)CC2)CN1Cc1ccccc1 (stereo unspecified)	0.9%
C=CCN(CC=C)S(=O)(=O)c1ccc(C(=O)Nc2nc3c(s2)CCc2ccccc2-3)cc1	-1.2%
CCCC1CC(C)(C(=O)Cn2[nH]c(=O)ccc2=O)OC1=O (stereo unspecified)	-1.2%
CCc1cc(=O)oc2cc(C)cc(OC(C)C(=O)O)c12 (stereo unspecified)	1.3%
